This is a sample that favours compounds with a hit; in the whole collection about 13% have one here.
Cycloheximide cs – counter-screen for Shiga toxin inhibitors: cycloheximide protein synthesis inhibition; AID 2314; 300,000 tested, 12% active; max response, %; cell reporter, cycloheximide protein synthesis inhibition counterscreen; in the data active = max response mostly above about 13%, no sharp cut-off; inactive = mostly below about 14%; note: read at 38.3 µM for the half of the compounds with a filed dose
Shiga inhibitor – inhibitors of Shiga toxin in Vero cells | Vero cells, Shiga toxin protein synthesis inhibition reporter | inhibition, % at 38.7 µM | 290,000 tested, 9.2% active; in the data active = inhibition mostly above about 28%, no sharp cut-off; inactive = mostly below about 43%
LASV entry inh – Lassa virus entry inhibition; Lassa virus pseudotype entry inhibition, cell reporter; Potency, µM (titrated, usually from 37.9 µM), actives largely listed as inhibitors; 300,000 tested, 1.2% active; calls by dose curve; tested in HEK293 cells; note: nearly all actives have a fitted effect of over 50% in size
MARV entry inh – inhibitors of Marburg virus binding or cell entry | Marburg virus pseudotyped entry inhibition, cell reporter | Potency, µM (highest dose often 37.8 µM), hits mostly inhibitors | 300,000 tested, 1.8% active; calls by dose curve; tested in HEK293 cells
HCV inhibitor – HCV inhibition | Huh7.5.1 HCVcc-Cre infection, luciferase reporter, 44 h | Potency, µM (highest dose often 41.8 µM), actives largely listed as inhibitors | AID 651820 | 340,000 tested, 3.4% active; active = well fitted inhibition curve with a large enough effect; inconclusive = small, poorly fitted or top-dose-only effect, or another doubt; inactive = no such curve, though single readings can be large or run the other way
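1,000 cells/well; 4 h culture; + compound; + HCVcc-Cre (~0.5 moi); 44 h; luciferase substrate, RT 15 min; read 15 sec.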
FMDV antiviral – antivirals against foot and mouth disease virus; FMDV antiviral cell-based qHTS; AID 1159524; 410,000 tested, 1.2% active; Potency, µM (highest dose often 57.9 µM), most hits filed as inhibitors; calls by dose curve; tested in HEK293T cells; note: read-out not given here; nearly all actives have a fitted effect of over 45% in size
Of the large screens only hits and unclear results are named; the others gave an inactive call.

COc1ccc(NS(=O)(=O)c2ccc3nc(COc4cccc5ccccc45)[nH]c3c2)cc1	LASV entry inh inconclusive, MARV entry inh 14.6µM, HCV inhibitor inconclusive
CC(C)CN(CCNC(=O)CN1C(=O)COc2ccc(S(=O)(=O)N3CCC(C)CC3)cc21)CC(C)C	none
O=C(NCc1cccnc1)c1cc(-c2ccccc2)on1	Cycloheximide cs 40.1
NC(=O)c1ccccc1NC(=O)c1ccc2ccccc2c1	Cycloheximide cs 57, Shiga inhibitor 79, LASV entry inh inconclusive, MARV entry inh inconclusive, HCV inhibitor inconclusive
O=C(N/N=C/c1cc([N+](=O)[O-])ccc1Cl)c1ccc2nc[nH]c2c1	none
Nc1nc(Nc2cccc(F)c2)nc2ccccc12	Cycloheximide cs 29, Shiga inhibitor 105, LASV entry inh inconclusive, MARV entry inh inconclusive
COc1ccc(Nc2nc(N)nc(CSC(=S)N3CCN(C)CC3)n2)cc1	Cycloheximide cs 16.8 (no result: LASV entry inh, MARV entry inh)
COc1ccc(Nc2nc(N)nc(CSC(=S)N3CCCCC3)n2)cc1	Cycloheximide cs 47.9, Shiga inhibitor 36.3 (no result: LASV entry inh, MARV entry inh)
COc1ccccc1-c1nnc(SCC(=O)NNC(=O)c2ccccc2F)n1C	none (no result: Cycloheximide cs, Shiga inhibitor, LASV entry inh, MARV entry inh)
CCCc1nc2oc3c(NCC4CCCO4)ncnc3c2c2c1COC(C)(C)C2 (centres undefined)	HCV inhibitor inconclusive
Cc1ccc(N(C(C)C(=O)N2CCC(C)CC2)S(C)(=O)=O)cc1C (centres undefined)	MARV entry inh inconclusive (no result: FMDV antiviral)
COc1ccc(Cn2c(=O)[nH]c3cc(C(=O)N4CCN(c5ccccc5F)CC4)ccc3c2=O)cc1	HCV inhibitor inconclusive (no result: LASV entry inh)
Cc1cc(SCC(=O)Nc2ccc(Cl)cc2)nc2ccccc12	MARV entry inh inconclusive (no result: Cycloheximide cs, Shiga inhibitor, HCV inhibitor)
Cc1ccccc1CSCc1nc(N)nc(Nc2ccccc2C)n1	Cycloheximide cs 48.6, Shiga inhibitor 84.8, MARV entry inh inconclusive
O=C(/C=C/c1cccs1)Nc1cccnc1	Cycloheximide cs 75.3, Shiga inhibitor 124.0, MARV entry inh inconclusive
Cc1ccc(NC(=O)CCn2nnc3ccccc32)cc1	Cycloheximide cs 25, Shiga inhibitor 79, MARV entry inh inconclusive
COc1ccc(-c2cc(NC(C)=O)c3ncc(-c4cccc(C(F)(F)F)c4)n3c2)c(OC)c1	none (no result: Cycloheximide cs, Shiga inhibitor, LASV entry inh, MARV entry inh, HCV inhibitor)
S=C(NCCc1c[nH]c2ccccc12)NC1CCCC1	Cycloheximide cs 23
C=CCNC(=O)/C(C#N)=C/c1ccc2c(c1)OCCO2	Cycloheximide cs 40, Shiga inhibitor 85
O=[N+]([O-])c1cccc(S(=O)(=O)NCc2ccncc2)c1	HCV inhibitor 13µM, FMDV antiviral inconclusive
CC1CCN(c2nc3c(c(=O)n(C)c(=O)n3C)n2CCSc2nc3ccccc3s2)CC1	LASV entry inh inconclusive, MARV entry inh inconclusive, HCV inhibitor 11µM
Cc1cccc(NC(=O)CCCn2c(C)c3cnn(-c4ccccc4)c(=O)c3c2C)c1C	none (no result: Cycloheximide cs, Shiga inhibitor, HCV inhibitor)
O=C(COc1ccc([N+](=O)[O-])cc1)Nc1nc(-c2ccccn2)cs1	LASV entry inh inconclusive, MARV entry inh inconclusive, HCV inhibitor 10µM (no result: Cycloheximide cs, Shiga inhibitor)
CCOC(=O)c1cccc(NC(=O)c2ccc(N(C)C)cc2)c1	Cycloheximide cs 68, Shiga inhibitor 108, LASV entry inh inconclusive, MARV entry inh inconclusive, HCV inhibitor inconclusive, FMDV antiviral inconclusive
CN(C)C1(CNC(=O)Nc2ccc(Cl)c(Cl)c2)CCCCC1	LASV entry inh inconclusive, MARV entry inh inconclusive, HCV inhibitor inconclusive
CCCCCn1cc(C(=O)C(=O)N2CCOCC2)c2ccccc21	none
CC(=O)c1cnc(Nc2ccccc2)s1	Cycloheximide cs 33.6
O=C(NCC(=O)N1CCCC1)c1ccccc1F	Shiga inhibitor 53, MARV entry inh inconclusive
CCOCC(=O)Nc1nnc(C2CCCCC2)s1	Cycloheximide cs 36, Shiga inhibitor 46
Cn1c(=O)[nH]c(=O)c2c1nc(N1CCCCC1)n2CCCSc1nc2ccccc2s1	LASV entry inh inconclusive, MARV entry inh inconclusive, HCV inhibitor 10µM, FMDV antiviral inconclusive
Cc1ccc(CCC(=O)Nc2ccc(CC(=O)O)cc2)o1	none
CCS(=O)(=O)NCc1csc(C)n1	none
COc1ccc(-c2cc(C(=O)Nc3ccc4c(c3)OCO4)no2)cc1	LASV entry inh inconclusive
COC(=O)C1=C(C)Nc2[nH]c(=S)[nH]c(=O)c2C1c1ccc(OC)cc1 (centres undefined)	MARV entry inh inconclusive
CC(=O)Nc1ccc(S(=O)(=O)NCCC(=O)OCc2nnc(-c3ccccc3)o2)cc1	LASV entry inh inconclusive (no result: Cycloheximide cs, Shiga inhibitor)
OCc1ccccc1OCCOc1ccc(Cl)c2cccnc12	Cycloheximide cs 27.3, HCV inhibitor inconclusive
Cc1ccccc1-n1nc(CO)c(C(=O)NCC(c2ccccc2)c2ccccc2)n1	LASV entry inh inconclusive, FMDV antiviral 13µM (no result: Cycloheximide cs, Shiga inhibitor, HCV inhibitor)
Cn1nc(C(=O)Nc2ccc(S(=O)(=O)NCc3ccco3)cc2)c2ccccc2c1=O	Cycloheximide cs 52.6, Shiga inhibitor 52.3, HCV inhibitor inconclusive (no result: LASV entry inh, MARV entry inh)
C=CCNC(=O)NC(=O)CSc1nnc(C(F)(F)F)n1C	none (no result: LASV entry inh, MARV entry inh)
O=C(NCC1CCCO1)c1cccc2c1C(=O)c1ccc(N3CCC(Cc4ccccc4)CC3)cc1S2(=O)=O (centres undefined)	HCV inhibitor inconclusive, FMDV antiviral 12.6µM (no result: Cycloheximide cs, Shiga inhibitor, LASV entry inh, MARV entry inh)
Cc1ccc2nc(Cc3ccc(N)cc3)oc2c1	Cycloheximide cs 28, Shiga inhibitor 62, MARV entry inh inconclusive
CSc1nnc(-c2ccccc2)c(-c2ccccc2)n1	none (no result: LASV entry inh, MARV entry inh)
Cc1ccc(C(=O)NCCc2cccc(Cl)c2)cc1[N+](=O)[O-]	Cycloheximide cs 37.9, Shiga inhibitor active, HCV inhibitor inconclusive
CC(=O)Oc1ccccc1C(=O)C=Cc1cccc([N+](=O)[O-])c1	LASV entry inh inconclusive, MARV entry inh inconclusive, HCV inhibitor inconclusive, FMDV antiviral 28.2µM (no result: Cycloheximide cs, Shiga inhibitor)
COc1ccc(-c2c3c(=O)n(C)c(=O)n(C)c3c3n2-c2ccccc2NC3c2ccco2)cc1 (centres undefined)	MARV entry inh inconclusive, FMDV antiviral inconclusive (no result: Cycloheximide cs, Shiga inhibitor, HCV inhibitor)
Cc1cc(OCC(=O)N2CCCC2)ccc1Cl	Cycloheximide cs 23, Shiga inhibitor 52, LASV entry inh inconclusive
CC(C)(C)c1ccc(CS(=O)CC(O)CO)cc1 (centres undefined)	MARV entry inh inconclusive
CS(=O)(=O)N(CC(=O)NCCSCc1c(F)cccc1Cl)c1cccc([N+](=O)[O-])c1	none
O=C(N/N=C/c1cccc(Oc2ccccc2)c1)c1ccccc1Br	LASV entry inh 6.5µM, MARV entry inh inconclusive, HCV inhibitor 11µM (no result: FMDV antiviral)
Cc1ccc(NC(=O)c2cc3cccc([N+](=O)[O-])c3[nH]2)cc1	Cycloheximide cs 46, Shiga inhibitor 84, HCV inhibitor inconclusive (no result: LASV entry inh, MARV entry inh)
Cc1ccc(Cn2c(C)c3cnn(CC(=O)NC4CCCC4)c(=O)c3c2C)cc1	Cycloheximide cs 10, Shiga inhibitor 30 (no result: LASV entry inh, MARV entry inh)
COc1ccc(Sc2nc(-c3ccccn3)ncc2OC)cc1	LASV entry inh 21µM, MARV entry inh 16µM, HCV inhibitor inconclusive
COc1ccccc1NS(=O)(=O)c1ccc(C)c(NC(=O)NC2CCCCC2)c1	LASV entry inh inconclusive, MARV entry inh inconclusive, HCV inhibitor inconclusive
COc1ccc(NS(=O)(=O)c2cccc(NC(=O)NC3CCCCC3)c2)cc1	LASV entry inh 2µM, MARV entry inh inconclusive, HCV inhibitor inconclusive
CCc1nc2ccc(C(=O)NCCN3CCOCC3)cn2c1N(CC)CCOC	none (no result: Cycloheximide cs, Shiga inhibitor, LASV entry inh, MARV entry inh, HCV inhibitor)
Cc1ccc(C(=O)OCC(=O)Nc2ccccc2C(F)(F)F)cc1S(=O)(=O)N1CCOCC1	none
Cc1ccn2cc(C34CC5CC(CC(C5)C3)C4)nc2c1	Cycloheximide cs 35.5, Shiga inhibitor 95.0, MARV entry inh inconclusive

Bioassay records from PubChem.
